Among all 5,500 compounds or so, about 2,000 (36%) were called active. Another 18% or so got no clear call; they are omitted. Cut-off read from the data, not from the text of the source: active = normalized growth mostly below about 0.91 (no sharp cut-off); inconclusive = no clear call, values can overlap the other calls; inactive = mostly above about 0.92. Some of the results follow.
Assay: chemical genetic growth profiling, strain panel (AID 1159580);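 note: tested at 20 µM; growth read once vehicle control cultures reached saturation at 30 °C; 1 = growth at the plate median or of vehicle wells; lower values mean less growth of the strain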
Details: S. cerevisiae deletion strains, growth OD

Measured: normalized growth

O=C1Nc2ccccc2/C1=C\c1c(Cl)cccc1Cl
inactive: locus YAR019C, strain CDC15, hits give low values 0.966 | locus YBL105C, strain PKC1, hits give low values 0.963 | locus YBR135W, strain CKS1, hits give low values 0.973 | locus YBR136W, strain MEC1, hits give low values 0.974 | locus YBR160W, strain CDC28, hits give low values 0.972 | locus YDL017W, strain CDC7, hits give low values 0.969 | locus YDL028C, strain MPS1, hits give low values 0.975 | locus YDL101C, strain DUN1, hits give low values 0.964 | locus YDL108W, strain KIN28, hits give low values 0.974 | locus YDL132W, strain cdc53, hits give low values 0.965 | locus YDL214C, strain PRR2, hits give low values 0.951 | locus YDR052C, strain DBF4, hits give low values 0.975 | locus YDR054C, strain cdc34, hits give low values 0.958 | locus YDR226W, strain ADK1, hits give low values 0.963 | locus YDR477W, strain SNF1, hits give low values 0.939 | locus YER123W, strain YCK3, hits give low values 0.945 | locus YER133W, strain GLC7, hits give low values 0.945 | locus YFL009W, strain cdc4, hits give low values 0.96 | locus YFL029C, strain CAK1, hits give low values 0.961 | locus YFR003C, strain YPI1, hits give low values 0.969 | locus YFR019W, strain FAB1, hits give low values 0.976 | locus YFR028C, strain CDC14, hits give low values 0.973 | locus YGR040W, strain KSS1, hits give low values 0.945 | locus YGR052W, strain FMP48, hits give low values 0.981 | locus YGR092W, strain DBF2, hits give low values 0.909 | locus YHR030C, strain SLT2, hits give low values 0.985 | locus YHR079C, strain IRE1, hits give low values 0.901 | locus YHR082C, strain KSP1, hits give low values 1.03 | locus YHR205W, strain SCH9, hits give low values 0.918 | locus YIL147C, strain SLN1, hits give low values 0.971 | locus YJL095W, strain BCK1, hits give low values 0.894 | locus YJL128C, strain PBS2, hits give low values 0.915 | locus YJL157C, strain FAR1, hits give low values 0.946 | locus YJR016C, strain ILV3, hits give low values 0.974 | locus YJR066W, strain TOR1 (second series), hits give low values 0.95 | locus YJR066W, strain TOR1, hits give low values 1.04 | locus YKL048C, strain ELM1, hits give low values 0.944 | locus YKL067W, strain YNK1, hits give low values 0.963 | locus YKL101W, strain HSL1, hits give low values 0.938 | locus YKL193C, strain SDS22, hits give low values 0.968 | locus YKL203C, strain TOR2, hits give low values 1.01 | locus YLR133W, strain CKI1, hits give low values 0.962 | locus YLR403W, strain SFP1, hits give low values 0.928 | locus YML070W, strain DAK1, hits give low values 0.954 | locus YMR001C, strain CDC5, hits give low values 0.968 | locus YMR205C, strain PFK2 (second series), hits give low values 0.956 | locus YMR277W, strain FCP1, hits give low values 0.965 | locus YNL006W, strain LST8, hits give low values 0.969 | locus YNL020C, strain ARK1, hits give low values 0.941 | locus YNL161W, strain CBK1, hits give low values 0.968 | locus YNL183C, strain NPR1, hits give low values 0.989 | locus YNL207W, strain RIO2, hits give low values 0.96 | locus YNL222W, strain SSU72, hits give low values 0.967 | locus YNL307C, strain MCK1 (second series), hits give low values 0.953 | locus YOL078W, strain AVO1, hits give low values 0.963 | locus YOL136C, strain PFK27, hits give low values 0.959 | locus YOR061W, strain CKA2, hits give low values 0.959 | locus YOR119C, strain RIO1, hits give low values 1.02 | locus YOR231W, strain MKK1, hits give low values 0.953 | locus YOR329C, strain SCD5, hits give low values 0.969 | locus YPL031C, strain PHO85, hits give low values 0.939 | locus YPL153C, strain RAD53, hits give low values 0.935 | locus YPL204W, strain HRR25, hits give low values 0.926 | locus YPL209C, strain IPL1, hits give low values 0.969 | locus YPL256C, strain CLN2, hits give low values 0.905 | locus YPR025C, strain CCL1, hits give low values 0.972 | locus YPR106W, strain ISR1, hits give low values 0.954 | locus YPR111W, strain DBF20, hits give low values 0.952 | strain NNK1, hits give low values 0.946 | strain TSCII, hits give low values 0.964
active: locus YLR113W, strain HOG1, hits give low values 0.845
